Measured values taken from PubChem BioAssay AID1159580 (chemical genetic matrix, 2015).
Where “and” joins values, the source holds several entries; their conditions need not be identical. Equal entries are not always repeated. In all, about 5,500 compounds went through this assay and about 2,000 (36%) were called active. Inconclusive results (about 18%) are left out. Cut-off read from the data, not from the text of the source: active = normalized growth mostly below about 0.91 (no sharp cut-off); inconclusive = no clear call, values can overlap the other calls; inactive = mostly above about 0.92. The list shows a part of the results.

Test: chemical genetic growth profiling, strain panel (AID 1159580);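 note: tested at 20 µM; growth read once vehicle control cultures reached saturation at 30 °C; 1 = growth at the plate median or of vehicle wells; lower values mean less growth of the strain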
Settings: S. cerevisiae deletion strains, growth OD
[1] = locus YDR150W, strain NUM1, hits give low values
[2] = locus YJR075W, strain HOC1, hits give low values
[3] = locus YMR263W, strain SAP30, hits give low values
[4] = locus YNL128W, strain TEP1, hits give low values
[5] = locus YPL055C, strain LGE1, hits give low values

Measured: normalized growth

CC(C)/C(O)=C1/C(=O)O[C@@H](c2ccoc2)[C@]2(C)C(O)[C@@H](O)[C@@]34OC5(C)OC67CC(C)(C(O)[C@]6(O)[C@@H](O)[C@]3(O5)C12)[C@H](CC(=O)O)[C@]74C (some centres undefined)
inactive: locus YAL021C, strain ccr4, hits give low values 0.945 | locus YAL026C, strain drs2, hits give low values 1.01 | locus YAL030W, strain snc1, hits give low values 0.979 | locus YBL061C, strain skt5, hits give low values 1.01 | locus YBR009C, strain hhf1, hits give low values 0.993 | locus YBR021W, strain FUR4, hits give low values 0.991 | locus YBR023C, strain chs3, hits give low values 0.992 | locus YBR171W, strain sec66, hits give low values 1.01 | locus YBR229C, strain ROT2, hits give low values 1 | locus YBR231C, strain swc5, hits give low values 1.03 | locus YBR279W, strain paf1, hits give low values 0.997 | locus YCL011C, strain gbp2, hits give low values 0.975 | locus YCL016C, strain dcc1, hits give low values 0.982 | locus YCL029C, strain bik1, hits give low values 0.997 | locus YCL061C, strain MRC1, hits give low values 0.998 | locus YCL069W, strain vba3, hits give low values 0.981 | locus YCR088W, strain abp1, hits give low values 0.994 | locus YDL005C, strain med2, hits give low values 0.985 | locus YDL035C, strain GPR1, hits give low values 0.993 | locus YDL040C, strain nat1, hits give low values 0.995 | locus YDL074C, strain BRE1, hits give low values 1 | locus YDL101C, strain DUN1, hits give low values 1.01 | locus YDL185W, strain tfp1, hits give low values 1.02 | locus YDL192W, strain arf1, hits give low values 1.01 | locus YDR001C, strain nth1, hits give low values 0.974 | locus YDR069C, strain doa4, hits give low values 1.02 | locus YDR101C, strain arx1, hits give low values 0.986 | locus YDR137W, strain rgp1, hits give low values 0.992 | [1] 0.965 | locus YDR159W, strain sac3, hits give low values 1.06 | locus YDR162C, strain NBP2, hits give low values 1.01 | locus YDR195W, strain ref2 0.974 | locus YDR297W, strain sur2, hits give low values 1.01 | locus YDR318W, strain mcm21, hits give low values 1.01 | locus YDR334W, strain swr1, hits give low values 0.988 | locus YDR335W, strain msn5, hits give low values 0.987 | locus YDR388W, hits give low values 1 | locus YDR392W, strain spt3, hits give low values 0.933 | locus YDR502C, strain sam2, hits give low values 1.01 | locus YEL003W, strain gim4, hits give low values 1.01 | locus YEL037C, strain rad23, hits give low values 0.99 | locus YEL061C, strain CIN8 (second series), hits give low values 0.985 | locus YER015W, strain faa2, hits give low values 1.01 | locus YER016W, strain bim1, hits give low values 0.998 | locus YER110C, hits give low values 1.01 | locus YER111C, strain swi4, hits give low values 0.981 | locus YER155C, strain BEM2 (second series), hits give low values 1.04 | locus YER155C, strain BEM2, hits give low values 1 | locus YER167W, strain BCK2, hits give low values 0.996 | locus YFR010W, strain ubp6, hits give low values 1.01 | locus YGL078C, strain dbp3, hits give low values 1.02 | locus YGL086W, strain mad1, hits give low values 1 | locus YGL167C, strain pmr1, hits give low values 0.993 | locus YGL173C, strain kem1, hits give low values 1.02 | locus YGL227W, strain vid30, hits give low values 0.993 | locus YGL240W, strain doc1, hits give low values 1.02 | locus YGL248W, strain PDE1, hits give low values 0.997 | locus YGL253W, strain hxk2, hits give low values 1.01 | locus YGR135W, strain pre9, hits give low values 1.02 | locus YGR229C, strain SMI1, hits give low values 0.991 | locus YGR252W, strain gcn5, hits give low values 0.988 | locus YHR013C, strain ard1, hits give low values 0.976 | locus YHR027C, strain rpn1, hits give low values 0.994 | locus YHR030C, strain SLT2, hits give low values 0.951 | locus YHR079C, strain IRE1 (second series), hits give low values 1.01 | locus YHR079C, strain IRE1, hits give low values 0.984 | locus YHR094C, strain hxt1, hits give low values 1.01 | locus YHR129C, strain ARP1, hits give low values 0.999 | locus YHR142W, strain chs7, hits give low values 0.945 | locus YHR200W, strain rpn10, hits give low values 1.01 | locus YIL066C, strain RNR3, hits give low values 0.991 | locus YIL073C, strain SPO22, hits give low values 1.06 | locus YIL125W, strain kgd1, hits give low values 1 | locus YIR030C, strain dcg1, hits give low values 1.01 | locus YJL092W, strain hpr5, hits give low values 0.989 | locus YJL095W, strain BCK1 (second series), hits give low values 1 | locus YJL095W, strain BCK1, hits give low values 1.03 and 0.971 | locus YJL115W, strain asf1, hits give low values 0.977 | locus YJL129C, strain trk1, hits give low values 0.997 | locus YJL134W, strain LCB3, hits give low values 0.993 | locus YJL154C, strain vps35, hits give low values 0.98 | locus YJL164C, strain tpk1, hits give low values 0.958 | locus YJL166W, strain qcr8, hits give low values 1 | locus YJL168C, strain set2, hits give low values 1.01 | locus YJL187C, strain SWE1 (second series), hits give low values 1.01 | locus YJR066W, strain TOR1, hits give low values 0.926 | [2] 1 | locus YKL009W, strain mrt4, hits give low values 1.02 | locus YKL068W, hits give low values 0.999 | locus YKL085W, strain MDH1 (second series), hits give low values 1.01 | locus YKL085W, strain MDH1, hits give low values 1.01 | locus YKL160W, strain elf1, hits give low values 0.962 | locus YKL190W, strain CNB1, hits give low values 0.986 | locus YKR001C, strain vps1, hits give low values 1.01 | locus YKR026C, strain gcn3, hits give low values 0.994 | locus YKR091W, strain srl3, hits give low values 0.991 | locus YLL001W, strain dnm1, hits give low values 0.973 | locus YLL026W, hits give low values 0.992 | locus YLL041C, strain sdh2, hits give low values 0.985 | locus YLR027C, strain aat2, hits give low values 0.999 | locus YLR039C, strain RIC1, hits give low values 1.06 | locus YLR058C, strain SHM2, hits give low values 1.01 | locus YLR102C, strain apc9, hits give low values 0.998 | locus YLR113W, strain HOG1, hits give low values 0.997 | locus YLR221C, strain rsa3, hits give low values 1.05 | locus YLR258W, strain gsy2, hits give low values 0.998 | locus YLR262C, strain YPT6 (second series), hits give low values 0.979 | locus YLR262C, strain YPT6, hits give low values 1.1 | locus YLR268W, strain sec22, hits give low values 0.999 | locus YLR320W, strain mms22, hits give low values 1.04 | locus YLR330W, strain CHS5, hits give low values 1 | locus YLR342W, strain FKS1 (second series), hits give low values 0.985 | locus YLR342W, strain FKS1, hits give low values 0.995 | locus YLR357W, strain rsc2, hits give low values 1.01 | locus YLR370C, strain arc18, hits give low values 0.977 | locus YLR371W, strain rom2, hits give low values 1.01 | locus YLR384C, strain iki3, hits give low values 0.997 | locus YLR418C, strain cdc73, hits give low values 1.03 | locus YML016C, strain PPZ1, hits give low values 1.01 | locus YML032C, strain rad52, hits give low values 1.01 | locus YML120C, strain ndi1, hits give low values 0.973 | locus YML124C, strain tub3, hits give low values 1.02 | locus YMR058W, strain fet3, hits give low values 1 | locus YMR078C, strain ctf18, hits give low values 1.02 | locus YMR125W, strain sto1, hits give low values 0.951 | locus YMR129W, hits give low values 0.989 | locus YMR205C, strain PFK2, hits give low values 0.978 | locus YMR223W, strain ubp8, hits give low values 1.01 | locus YMR231W, strain pep5, hits give low values 1 | [3] 1.01 | locus YMR307W, strain GAS1, hits give low values 0.982 | locus YNL067W, strain RPL9B, hits give low values 1.03 | locus YNL071W, strain lat1, hits give low values 0.987 | [4] 1 | locus YNL183C, strain NPR1, hits give low values 0.939 | locus YNL209W, strain ssb2, hits give low values 0.988 | locus YNL233W, strain BNI4, hits give low values 0.981 | locus YNL248C, strain rpa49, hits give low values 1.03 | locus YNL250W, strain rad50, hits give low values 1.01 | locus YNL271C, strain bni1, hits give low values 1.01 | locus YNL298W, strain CLA4, hits give low values 1.01 | locus YNL307C, strain MCK1, hits give low values 1 | locus YNL322C, strain KRE1 (second series), hits give low values 1.02 | locus YNR049C, strain mso1, hits give low values 0.974 | locus YNR052C, strain pop2, hits give low values 1.02 | locus YOL012C, strain htz1 0.728 | locus YOL147C, strain pex11, hits give low values 1.01 | locus YOR001W, strain rrp6, hits give low values 1.04 | locus YOR061W, strain CKA2, hits give low values 1 | locus YOR069W, strain VPS5, hits give low values 0.998 | locus YOR070C, strain gyp1, hits give low values 0.996 | locus YOR080W, strain dia2, hits give low values 1 | locus YOR083W, strain WHI5, hits give low values 0.954 | locus YOR106W, strain vam3, hits give low values 0.938 | locus YOR136W, strain idh2, hits give low values 1.02 | locus YOR144C, strain elg1, hits give low values 1.01 | locus YOR184W, strain ser1, hits give low values 1 | locus YOR231W, strain MKK1, hits give low values 0.991 | locus YOR265W, strain rbl2, hits give low values 0.989 | locus YOR270C, strain vph1, hits give low values 0.966 | locus YOR290C, strain snf2, hits give low values 0.907 | locus YOR316C, strain cot1, hits give low values 1.01 | locus YPL051W, strain arl3, hits give low values 1.01 | [5] 0.993 | locus YPL078C, strain atp4, hits give low values 0.953 | locus YPL106C, strain sse1, hits give low values 0.976 | locus YPL240C, strain hsp82, hits give low values 1 | locus YPL256C, strain CLN2, hits give low values 0.946 | locus YPR119W, strain clb2, hits give low values 1.01 | locus YPR141C, strain kar3, hits give low values 1.02 | locus YPR163C, strain tif3, hits give low values 1.01 | locus YPR167C, strain met16, hits give low values 1.01 | strain wtn01, hits give low values 1

CC(N)c1cccc(Cl)c1Cl (centres undefined)
inactive: locus YAL013W, strain DEP1, hits give low values 1.01 | locus YAL040C, strain CLN3, hits give low values 0.969 | locus YCL061C, strain MRC1 (second series), hits give low values 1 | [1] 0.996 | locus YDR363W, strain ESC2, hits give low values 1.08 | locus YER002W, strain NOP16, hits give low values 1.01 | locus YGR078C, strain PAC10, hits give low values 0.981 | [2] 1.02 | [3] 1 | [4] 1.01 | locus YNL153C, strain GIM3, hits give low values 0.972 | locus YNL175C, strain NOP13, hits give low values 0.981 | locus YNL197C, strain WHI3, hits give low values 0.953 | locus YNL224C, strain SQS1, hits give low values 1.01 | locus YOR083W, strain WHI5 (second series), hits give low values 1.01 | [5] 1.07
